Bead autofluor = compound fluorescence in toxin protease inhibitor counterscreen; fluorescence intensity (test concentration not listed); compound autofluorescence counterscreen, microsphere flow cytometry; hits give high values; actives 3.1% (n = 360,000); in the data active = fluorescence intensity above about 16000; inconclusive = no clear call, values can overlap the other calls
BoNT F protease = BoNT/F light chain protease inhibitors, primary screen, biochemical, flow cytometry, MLPCN library; Botulinum neurotoxin type F light chain protease (Clostridium botulinum); Multiplex microsphere protease cleavage assay; inhibition, % at 10 µM; actives 0.22% (n = 360,000); AID 588497, 2011; in the data active = inhibition above about 35%, passing the limit was not always enough; inconclusive = no clear call, values can overlap the other calls; also: plate controls were buffer without enzyme for full effect and enzyme alone for no effect
GDH-TPI inh = GDH-TPI coupling enzyme inhibitors, primary screen, artefact control for M. tuberculosis FBA inhibitor project, biochemical, absorbance, full deck. actives 1.2% (n = 360,000). GDH-TPI coupled enzyme counterscreen, NADH absorbance. inhibition, % at 4.8 µM; in the data active = inhibition above about 30%;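 also: 0% = DMSO wells and 100% = wells lacking the enzyme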
Anthrax LF inh2 = Bacillus anthracis LF protease inhibitors, primary screen, biochemical, multiplex microsphere, MLPCN library. Lethal factor (Bacillus anthracis), P15917. multiplex microsphere protease cleavage assay. inhibition, % at 10 µM. actives 0.12% (n = 360,000); also: plate controls were buffer without enzyme for full effect and enzyme alone for no effect
Target sequence (P15917 whole entry, looked up): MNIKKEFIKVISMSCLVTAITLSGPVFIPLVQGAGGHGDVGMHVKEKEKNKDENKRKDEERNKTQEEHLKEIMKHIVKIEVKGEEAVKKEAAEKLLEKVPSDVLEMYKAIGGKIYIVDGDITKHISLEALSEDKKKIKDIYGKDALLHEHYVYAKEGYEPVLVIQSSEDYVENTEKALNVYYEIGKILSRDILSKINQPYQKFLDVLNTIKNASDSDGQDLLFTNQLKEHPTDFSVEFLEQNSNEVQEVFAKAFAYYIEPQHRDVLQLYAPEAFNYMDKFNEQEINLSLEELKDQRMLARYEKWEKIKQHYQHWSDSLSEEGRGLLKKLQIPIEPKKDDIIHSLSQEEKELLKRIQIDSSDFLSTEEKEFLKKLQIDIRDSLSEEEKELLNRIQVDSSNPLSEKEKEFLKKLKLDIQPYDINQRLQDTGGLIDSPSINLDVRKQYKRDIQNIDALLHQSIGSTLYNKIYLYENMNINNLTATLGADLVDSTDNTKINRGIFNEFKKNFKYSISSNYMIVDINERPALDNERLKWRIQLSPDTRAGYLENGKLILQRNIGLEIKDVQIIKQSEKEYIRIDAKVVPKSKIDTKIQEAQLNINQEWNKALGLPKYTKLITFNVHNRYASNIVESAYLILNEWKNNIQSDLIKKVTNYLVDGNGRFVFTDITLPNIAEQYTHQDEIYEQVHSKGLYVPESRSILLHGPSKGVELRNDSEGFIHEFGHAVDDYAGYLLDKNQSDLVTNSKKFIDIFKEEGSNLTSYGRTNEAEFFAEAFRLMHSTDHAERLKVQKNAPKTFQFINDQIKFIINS
Mtb FBA inh = Mtb FBA enzyme inhibitors, primary screen, biochemical, fluorescence, strain H37Rv | Fructose-bisphosphate aldolase (Mycobacterium tuberculosis (strain ATCC 25618 / H37Rv)), … | purified M. tuberculosis FBA, fluorescence read-out | inhibition, % at 1 µM | actives 2.3% (n = 360,000); in the data active = inhibition above about 27%;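 also: 0% = vehicle and 100% = reference inhibitor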
BoNT A protease = BoNT/A light chain protease inhibitors, primary screen, biochemical, flow cytometry, MLPCN library; Botulinum neurotoxin type A light chain protease (Clostridium botulinum A str. ATCC 3502); multiplex microsphere protease substrate cleavage; inhibition, % at 10 µM; actives 0.17% (n = 360,000); AID 588499, 2011; also: plate controls were buffer without enzyme for full effect and enzyme alone for no effect
Active calls of the source: *; ? = inconclusive; nt = not tested or not shown; + = active, no number. Shown are actives, neighbours in structure and some others; about 6.6% of the full set was active somewhere. Rule as the data show it, unless noted: active = inhibition above about 30%; inconclusive = no clear call, values can overlap the other calls; inactive = below that.

SMILES | Bead autofluor | BoNT F protease | GDH-TPI inh | Anthrax LF inh2 | Mtb FBA inh | BoNT A protease
Cc1cccn2cc(-c3ccc(Cl)cc3)nc12 | 3771 | 6 | 6 | -3 | 20 | 0
COc1ccc(NC(=O)CC2C(=O)N(c3cccc(OC)c3)C(=O)N2CCC(C)C)cc1 (configuration not stated) | 19759* | -1 | -2 | 1 | -2 | 4
COCCN1C(=O)/C(=C/c2ccc(N3CCCC3)cc2)SC1=S | 18513* | 4 | 3 | 9 | 0 | 15
COc1ccc(-c2nnnn2C)cc1S(=O)(=O)NCCc1ccccc1 | 19418* | 3 | -1 | 2 | -2 | ?
Clc1ccccc1Nc1ncnc2c1nnn2Cc1ccccc1 | 16216* | -2 | 14 | -5 | 1 | ?
O=C(Nc1ccc2c(c1)CCC2)c1cnccn1 | 20322* | 1 | 4 | -2 | -3 | 2
CC1CCc2sc(-c3n[nH]c(=S)o3)cc2C1 (configuration not stated) | 4021 | -1 | 15 | -2 | + | -1
O=C1C(Cc2ccc(Br)cc2)SC(=Nc2ccccc2)N1c1ccccc1 (configuration not stated) | 2035 | 36* | 7 | -2 | 1 | 2
CN(C)CCCn1c(N)c(S(=O)(=O)c2ccccc2)c2nc3ccccc3nc21 | 7332 | -3 | 20 | 8 | 113* | 3
NC(=O)Nc1ccc(C(=O)OCC(=O)Nc2ccc(Cl)cn2)cc1 | 4148 | -1 | 1 | -6 | -1 | 1
CCN1CCN(C(=O)c2cc3c(s2)-c2c(C)cccc2OC3)CC1 | 6227 | -6 | 13 | 4 | + | 0
Cc1ccccc1Oc1ncccc1C(=O)/C(C#N)=C/N(C)C | 23141* | -1 | 15 | -1 | 0 | -2
CC(SC1CCCC1)C(=O)Nc1ccnn1C(C)C (configuration not stated) | 20011* | -1 | -12 | -8 | -2 | ?
COc1ccc(C(=O)N/C(=C\c2cn(C)c3ccccc23)C(=O)NCCCn2ccnc2)cc1OC | 6393 | 2 | 18 | -2 | 2 | 0
Cc1ccc(C(=O)N/N=C\c2cccn2C)cn1 | 3630 | 2 | 54* | 4 | 2 | 0
Cc1ccc(-c2cn3cccnc3n2)cc1NC(=O)c1cccs1 | 2333 | 0 | 18 | 0 | + | -1
ClC(CCN1CCN(Cc2ccccc2)CC1)c1ccccc1 (configuration not stated) | 6420 | -16 | -3 | -3 | -1 | -1
CCc1nc2ccc(C(=O)NCc3ccc4c(c3)OCO4)cn2c1N(CCC(C)C)CCN(C)C | 3057 | -10 | 14 | -2 | 6 | 0
O=C(NCCc1ccccc1)C1CCC(=O)N(CCCN2CCCC2=O)C1 (configuration not stated) | 4043 | ? | -1 | 4 | -1 | 0
CCN(CC)CC(C)(C)C(=O)/C=C/c1ccc(/C=C/C(=O)C(C)(C)CN(CC)CC)cc1 | 3960 | -4 | 59* | 3 | -3 | 1
CSc1ccccc1NC(=O)c1c(C)noc1C | 22017* | -6 | -4 | -1 | -2 | -5
O=C(c1ccncc1)c1ccc(NS(=O)(=O)c2ccc(Br)s2)cc1 | 7028 | -4 | 39* | -5 | -2 | 2
CCOC(=O)c1c(C)oc2ccc(OCC(N)=O)cc12 | 10195 | 11 | 3 | -1 | -1 | 1
Cc1c(C(=O)N/N=C/c2ccc(O)cc2)sc(=S)n1C | 2245 | -9 | 43* | -2 | -3 | 0
O=C(c1cn(-c2ccccc2)nc1-c1cccnc1)N1CCN(S(=O)(=O)c2ccc(Cl)cc2)CC1 | 3591 | -4 | -2 | 0 | 1 | 0
SMILES | Bead autofluor | BoNT F protease | GDH-TPI inh | Anthrax LF inh2 | Mtb FBA inh | BoNT A protease
COc1cc(/C=C2/SC(=S)N(Cc3ccccc3)C2=O)ccc1O | 3622 | 22 | 6 | 15 | -14 | 30*
C/C(=N\O)C1/C(=N/O)CC2C1C2(C)C (configuration not stated) | 23424* | -2 | -2 | -1 | 2 | -1
CC(=O)c1ccc(N2CCN(C(=O)CCCc3nc4ccccc4s3)CC2)cc1 | 2138 | 2 | 32* | 0 | 1 | 1
Cc1nnc(SCC(=O)NCc2ccccc2Cl)[nH]c1=O | 2961 | -7 | -4 | -1 | 2 | 0
N#Cc1c(N)n(CCNC(=O)c2ccc(Cl)cc2)c2nc3ccccc3nc12 | 2384 | 9 | 18 | 1 | 199* | 8
C/C(=N/NC(=O)COc1cc(C)ccc1C(C)C)C(=O)O | 2686 | -2 | 0 | -1 | 1 | 0
CCC(C)NC(=O)Cc1c(C)c2cc3c(cc2oc1=O)OC(C)(C)CC3 (configuration not stated) | 3550 | -10 | 17 | -2 | 189* | 1
CCCCC(=O)NC(=S)Nc1ccc(S(=O)(=O)N2CCCC2)cc1 | 5838 | -5 | 7 | -3 | 1 | -2
O=c1c2ccccc2nc(-c2ccccc2)n1-c1ccccc1 | 4089 | ? | 13 | -10 | 2 | -7
COc1ccc(S(=O)(=O)Nc2ccc3c(c2)OCO3)cc1 | 5819 | -10 | -10 | -9 | -1 | 1
CCOC(=O)c1oc2ccccc2c1COC(=O)C(C)NC(=O)c1ccco1 (configuration not stated) | 3805 | -18 | -4 | -17 | 2 | -2
Cc1occc1C(=O)Nc1ccc2c(c1)OCCO2 | 20875* | 1 | -4 | -8 | 0 | ?
COc1cc(C(O)c2nc(-c3ccccc3)cs2)ccc1F (configuration not stated) | 3802 | 4 | -6 | -3 | -1 | 0
O=C1C(=Cc2ccccc2O)SC(=S)N1CCCN1CCOCC1 | 4380 | -5 | 10 | -13 | 2 | -1
CC(=O)N1N=C(c2cccs2)CC1c1cccc([N+](=O)[O-])c1 (configuration not stated) | 3336 | 5 | 6 | -8 | 1 | 0
COc1ccc(/C=C(/NC(=O)c2ccccc2OC)C(=O)Nc2ccc(C(=O)O)cc2)cc1 | 4862 | -10 | 19 | 0 | -3 | -2
CCC(Sc1nc(-c2ccccc2)cc(=O)[nH]1)C(=O)O (configuration not stated) | 5361 | 1 | 3 | -5 | -1 | 0
Cc1c(C(=O)NCc2ccc3c(c2)OCO3)sc(=O)n1Cc1cccc(F)c1 | 5056 | -5 | 4 | 2 | 0 | 0
CC1CCCC(NC(=O)C2CCCN2S(=O)(=O)c2cccc3nsnc23)C1C (configuration not stated) | 5414 | 8 | 19 | 1 | 0 | 0
COc1ccc(N(CC(=O)Nc2cc(Cl)ccc2OC)S(=O)(=O)c2c(C)noc2C)cc1 | 20289* | -5 | 11 | -3 | -1 | ?
